Reference: PubChem BioAssay AID449739 (Vanderbilt High Throughput Screening Facility, 2010)
Among all 100,000 compounds or so, about 4,200 (4.2%) were called active.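 The calls were made as follows: active = single-dose well whose peak fluorescence ratio is a statistical outlier from its plate by either plate-standardised score or position-corrected B-score; inactive = the rest.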 Many of the other results were omitted from the sample, so actives are more common in it than they were.

These compounds were tested against Voltage-dependent T-type calcium channel subunit alpha-1H (Homo sapiens) (UniProt O95180) (assay: Cav3.2 calcium influx blockers – cell-based, Fluo-4 calcium fluorescence, FDSS, MLSMR library, primary screen (AID 449739)). Settings: Cav3.2-expressing cells, at 10 µM, active compounds read low.
Chain of Voltage-dependent T-type calcium channel subunit alpha-1H (Homo sapiens) (O95180 whole entry, looked up): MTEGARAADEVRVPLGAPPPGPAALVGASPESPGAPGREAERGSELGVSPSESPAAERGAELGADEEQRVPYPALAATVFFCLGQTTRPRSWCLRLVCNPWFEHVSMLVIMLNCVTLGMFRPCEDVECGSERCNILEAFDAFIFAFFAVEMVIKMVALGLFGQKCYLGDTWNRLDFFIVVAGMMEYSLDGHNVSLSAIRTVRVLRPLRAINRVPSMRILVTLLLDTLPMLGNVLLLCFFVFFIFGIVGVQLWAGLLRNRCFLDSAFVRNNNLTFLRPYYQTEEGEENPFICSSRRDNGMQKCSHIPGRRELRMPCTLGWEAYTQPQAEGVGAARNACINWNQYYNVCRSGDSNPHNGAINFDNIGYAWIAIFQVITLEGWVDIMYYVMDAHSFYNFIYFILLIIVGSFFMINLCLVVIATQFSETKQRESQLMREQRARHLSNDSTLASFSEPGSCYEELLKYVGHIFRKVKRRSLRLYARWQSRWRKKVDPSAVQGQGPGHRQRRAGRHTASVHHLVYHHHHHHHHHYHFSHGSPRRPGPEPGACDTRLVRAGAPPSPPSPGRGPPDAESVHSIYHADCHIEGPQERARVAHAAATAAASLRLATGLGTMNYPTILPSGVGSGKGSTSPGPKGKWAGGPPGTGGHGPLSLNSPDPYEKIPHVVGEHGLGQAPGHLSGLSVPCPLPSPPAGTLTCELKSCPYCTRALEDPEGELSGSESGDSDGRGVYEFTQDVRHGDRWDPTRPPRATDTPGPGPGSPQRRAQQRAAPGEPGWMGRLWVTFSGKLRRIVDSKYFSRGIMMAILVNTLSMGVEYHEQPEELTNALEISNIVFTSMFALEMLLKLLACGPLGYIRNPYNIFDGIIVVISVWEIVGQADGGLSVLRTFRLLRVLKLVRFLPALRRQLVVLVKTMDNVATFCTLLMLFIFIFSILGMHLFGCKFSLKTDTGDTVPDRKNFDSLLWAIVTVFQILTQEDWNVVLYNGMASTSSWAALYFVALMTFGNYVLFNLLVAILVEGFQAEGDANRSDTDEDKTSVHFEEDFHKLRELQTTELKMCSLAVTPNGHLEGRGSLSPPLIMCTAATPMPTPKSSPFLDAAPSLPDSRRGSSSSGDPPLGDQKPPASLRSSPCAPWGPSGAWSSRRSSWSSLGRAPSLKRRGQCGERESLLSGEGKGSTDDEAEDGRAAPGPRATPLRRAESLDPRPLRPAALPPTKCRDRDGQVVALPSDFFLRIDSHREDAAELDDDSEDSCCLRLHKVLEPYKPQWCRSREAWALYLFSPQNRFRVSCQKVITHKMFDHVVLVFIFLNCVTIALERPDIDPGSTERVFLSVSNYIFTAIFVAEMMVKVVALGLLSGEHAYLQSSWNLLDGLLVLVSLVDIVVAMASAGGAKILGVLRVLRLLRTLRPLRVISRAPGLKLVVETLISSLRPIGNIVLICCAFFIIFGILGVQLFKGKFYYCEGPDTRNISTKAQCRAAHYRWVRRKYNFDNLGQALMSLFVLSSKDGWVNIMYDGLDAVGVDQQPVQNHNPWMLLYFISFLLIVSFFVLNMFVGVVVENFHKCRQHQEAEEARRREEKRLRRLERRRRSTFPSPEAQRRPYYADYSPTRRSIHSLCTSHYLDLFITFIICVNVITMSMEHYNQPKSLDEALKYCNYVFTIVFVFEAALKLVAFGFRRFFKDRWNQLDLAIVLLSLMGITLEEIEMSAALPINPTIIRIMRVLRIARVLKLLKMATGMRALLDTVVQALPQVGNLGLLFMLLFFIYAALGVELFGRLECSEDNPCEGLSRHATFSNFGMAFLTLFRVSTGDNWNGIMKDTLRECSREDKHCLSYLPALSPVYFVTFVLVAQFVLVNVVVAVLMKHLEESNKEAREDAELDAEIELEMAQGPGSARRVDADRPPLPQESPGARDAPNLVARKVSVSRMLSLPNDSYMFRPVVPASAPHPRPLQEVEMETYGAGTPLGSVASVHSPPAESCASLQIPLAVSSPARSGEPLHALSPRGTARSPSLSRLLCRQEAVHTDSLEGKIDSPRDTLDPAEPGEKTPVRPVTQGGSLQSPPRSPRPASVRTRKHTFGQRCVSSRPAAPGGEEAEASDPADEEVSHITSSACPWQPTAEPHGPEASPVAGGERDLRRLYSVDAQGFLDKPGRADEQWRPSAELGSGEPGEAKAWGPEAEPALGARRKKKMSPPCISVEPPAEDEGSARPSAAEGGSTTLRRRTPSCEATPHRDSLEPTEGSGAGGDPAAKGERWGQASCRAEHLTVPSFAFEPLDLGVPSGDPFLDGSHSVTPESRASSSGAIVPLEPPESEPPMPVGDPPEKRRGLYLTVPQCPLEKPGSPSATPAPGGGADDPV
For CC(C)(C)n1nc(Cc2cccc3ccccc23)c(C#N)c1N, the B-score was -1.32 (inactive). COc1ccccc1NC(=O)[C@H](COCc1ccccc1)NC(=O)OC(C)(C)C was tested, and the B-score was -4.41 (active). With O=C(CCCOc1ccccc1)NCc1ccco1 the B-score was -0.629 (inactive). For Cc1ccc(C)c(NC(=O)C2Cc3ccccc3CN2C(=O)OCc2ccccc2)c1 (stereo unspecified), the B-score was -6.09 (active). In the case of COc1cc(Br)cc(/C=N/c2ncn[nH]2)c1O, the B-score is reported as -3.11 (active). O=C(NC1CC1)C1=C[C@H](c2c[nH]c3ccccc23)C[C@H](OCc2ccc(CO)cc2)O1 was tested, and the B-score was -0.0426 (inactive). In the case of COP1(=O)C[C@@H](O)[C@@H](O)[C@@H](COCc2ccccc2)O1 (stereo partly specified), the B-score is reported as 0.634 (inactive). For COc1cccc(N(CC(=O)N2CCc3ccccc3C2)S(C)(=O)=O)c1, the B-score was 1.04 (inactive). O=C(CC(Cc1ccccc1)C(=O)O)NCCc1ccc2c(c1)OCO2 (stereo unspecified) was tested, and the B-score was -0.225 (inactive). With COc1ccc(NC(=O)CSc2nc(N)c(-c3ccccc3)c(=O)[nH]2)cc1 the B-score was 0.0212 (inactive). O=C(NC1=NCCS1)[C@H](Cc1ccccc1)N1C(=O)c2ccccc2C1=O was tested, and the B-score was -0.0971 (inactive). In the case of C=C(Br)Cn1c(CCCC)nc2ccccc21, the B-score is reported as -3.88 (active). In the case of CCCOc1ccc(NC(=O)C2CCCNC2=O)cc1 (stereo unspecified), the B-score is reported as -0.159 (inactive). For COC(C[C@@H](O)C[C@H](O)[C@H](C)OCc1ccccc1)OC, the B-score was 1.07 (inactive). With COC(=O)c1ccc(NC(=O)Nc2ccc(C)cc2)cc1 the B-score was 0.0358 (inactive). CC1=CC(C)(C)Nc2ccc(OC(=O)CN3C(=O)C4CCCCC4C3=O)cc21 (stereo unspecified) was tested, and the B-score was -0.00954 (inactive). With O=C(Nc1ccc(Cl)c(Cl)c1)N1CC=C(c2ccccc2)CC1 the B-score was -6.72 (active). For O=C(Cc1ccc(-n2c(=O)c3sccc3n(Cc3ccc(F)cc3)c2=O)cc1)NCc1ccco1, the B-score was -0.875 (inactive). For O=c1c(-c2ccccc2)coc2cc(O)ccc12, the B-score was 1.09 (inactive). In the case of CCCCCCc1cc2cc(-c3nnc(-c4ccccc4)o3)c(=O)oc2cc1O, the B-score is reported as -8.89 (active). In the case of CC[C@@H](C)[C@@H](C(=O)N1CCN(C(=O)OC(C)(C)C)CC1)n1cc(CCC(=O)O)nn1, the B-score is reported as 1.09 (inactive). For CCOC(=O)c1ccc(N2C(=O)CC(N(C)Cc3ccccc3)C2=O)cc1 (stereo unspecified), the B-score was 0.0731 (inactive). For CCCc1[nH]nc2c1C(c1c(C)nn(-c3ccccc3)c1Cl)C(C#N)=C(N)O2 (stereo unspecified), the B-score was -4.44 (active). With Cc1cc(/C=C2/SC(=O)N(CC(=O)OC(C)C)C2=O)c(C)n1C the B-score was 0.168 (inactive). CCO[C@H]1OC(C(=O)N2CCN(Cc3ccccc3)CC2)=C[C@@H](c2cn(C(C)=O)c3ccccc23)[C@@H]1CCCO was tested, and the B-score was -1.16 (inactive). CCN1CCN(Cc2nc3c(c(=O)n(C)c(=O)n3C)n2CC(=O)c2ccccc2)CC1 was tested, and the B-score was 0.531 (inactive). With COc1ccccc1-c1n[nH]c2c1[C@H](C)CC[C@H]2C(C)C the B-score was -2.06 (inactive). CCn1cc(C(=O)NCc2ccc3c(c2)OCO3)c2cc(OC)c(OC)cc2c1=O was tested, and the B-score was 0.417 (inactive). For CCS(=O)(=O)c1ccc2oc(SCC(=O)N3c4ccccc4CC3C)nc2c1 (stereo unspecified), the B-score was 0.393 (inactive). In the case of Cc1cc2ncn(CCCCOc3ccccc3)c2cc1C, the B-score is reported as -4.34 (active). With COc1ccc(N2CCN(C(=O)CCc3nc(-c4ccc(C)cc4)no3)CC2)cc1 the B-score was -3.49 (active). In the case of COc1cccc(-c2nnc(SCCOc3ccc4c(C)cc(=O)oc4c3)o2)c1, the B-score is reported as 1.22 (inactive). With Cc1ccc(-c2csc(NCCc3nc4cc(Cl)c(Cl)cc4n3CCOCCO)n2)cc1 the B-score was -0.914 (inactive). For COc1ccc(C(=O)CN2C(=O)NC(C)(c3ccc(C)cc3)C2=O)cc1OC (stereo unspecified), the B-score was -0.586 (inactive). With O=C(CCCn1c(SCC(=O)c2ccc(F)cc2)nc2ccccc2c1=O)NCc1ccco1 the B-score was -2.82 (inactive). For CC1(C)S[C@@H]2[C@H](N=CN3CCCCCC3)C(=O)N2[C@H]1C(=O)O, the B-score was 0.247 (inactive). CC(C)(C)Oc1ccccc1Nc1nc(NCCO)nc(N2CCCC2)n1 was tested, and the B-score was 0.107 (inactive). In the case of C=C(C)COc1ccc(-c2n[nH]c(C)c2-c2ccccc2OC)c(O)c1, the B-score is reported as -1.28 (inactive). With Cc1ccc(NC(=O)c2nc[nH]c2C(=O)N[C@@H](CCCCNC(=O)OC(C)(C)C)C(=O)OC(C)(C)C)cc1 the B-score was -0.574 (inactive). For CCOc1cc(-c2noc(CCC(=O)N3CCOCC3)n2)ccc1OC, the B-score was 0.164 (inactive). For Oc1c(Cl)cc(Cl)c(Cl)c1Cc1c(O)c(Cl)cc(Cl)c1Cl, the B-score was -5.05 (active). In the case of O=C(Cc1ccc2c(c1)CCCC2)Nc1ccccc1Cl, the B-score is reported as -0.144 (inactive). For O=C(c1ccc(F)cc1)c1c[nH]c(C(=O)NCc2cccnc2)c1, the B-score was 1.02 (inactive). For O=C1C(=O)N(CCN2CCOCC2)C(c2ccccn2)/C1=C(/O)c1ccc(Cl)cc1 (stereo unspecified), the B-score was -0.156 (inactive). With Cc1nc(SCC(=O)c2ccccc2)c([N+](=O)[O-])[nH]1 the B-score was 0.184 (inactive). COc1ccc(C[C@H]2CN3C(=NC[C@H]3C)N2CCNC(=O)CCC2CCCCC2)cc1 was tested, and the B-score was -0.267 (inactive). Cc1cccc(N2C(=O)C3C(c4ccccc4)OC4(C(=O)c5ccccc5C4=O)C3C2=O)c1 (stereo unspecified) was tested, and the B-score was -0.244 (inactive). COc1ccc(N2CCN(C(c3cc4ccc(C)cc4[nH]c3=O)c3nnnn3C3CCCC3)CC2)cc1 (stereo unspecified) was tested, and the B-score was -2.59 (inactive). For Nc1c(-c2cccc(Cl)c2)cnn1-c1cccc([N+](=O)[O-])c1, the B-score was -4.85 (active). For O=c1c2ccccc2nc2n1C(CSc1ccc(F)cc1)CN2 (stereo unspecified), the B-score was 1.22 (inactive). For Cc1ccc(-n2c(SCC(=O)Nc3ccc4c(c3)OCO4)nnc2-c2ccoc2C)cc1, the B-score was -0.45 (inactive). In the case of CC1=C(N2CCN(c3ncccn3)CC2)CCC1=O, the B-score is reported as 0.282 (inactive). In the case of COCCNC(=O)CN(C(=O)CCC(=O)Nc1cc(C)on1)c1ccc(C)cc1C, the B-score is reported as 0.162 (inactive). In the case of O=Cc1c(N2CCN(c3cccc(Cl)c3)CC2)nc2ccccn2c1=O, the B-score is reported as -1.81 (inactive). In the case of COc1ccc(C(=O)CSc2nnc(COc3ccccc3)n2Cc2ccco2)cc1, the B-score is reported as -4.51 (active). N=c1c2c(-c3ccccc3)c(-c3ccccc3)oc2ncn1Cc1ccco1 was tested, and the B-score was -2.43 (inactive). In the case of Cc1cc([N+](=O)[O-])c(NC2CCCCC2)c([N+](=O)[O-])c1, the B-score is reported as -0.266 (inactive). For CCC(CC)C(=O)N1CC(=O)Nc2ccc(Br)cc2C1c1ccccc1 (stereo unspecified), the B-score was -4.79 (active). In the case of COC(=O)C1=C(C)Nc2ncnn2C1c1ccco1 (stereo unspecified), the B-score is reported as -0.126 (inactive). With O=C(NC1CCCCC1)N1CCc2[nH]c3ccccc3c2C1 the B-score was -0.408 (inactive). With N=c1n(Cc2ccc(Cl)cc2)c2ccccc2n1CC(O)c1ccco1 (stereo unspecified) the B-score was -3.51 (active). For COc1cc(/C=N/O)cc(Br)c1OS(=O)(=O)c1ccc(C)cc1, the B-score was -2.65 (inactive). With Cc1cccc(N2CCN(C(c3ccc(N(C)C)cc3)c3nnnn3C(C)(C)C)CC2)c1C (stereo unspecified) the B-score was -3.44 (inactive). COCCOCCn1cnc2ccccc21 was tested, and the B-score was 0.734 (inactive). With CSc1ccc(S(=O)(=O)NC2CCCCC2)cc1 the B-score was -0.215 (inactive). In the case of O=C(c1cc2sccc2n1Cc1ccc(F)cc1)N1CCc2ccccc21, the B-score is reported as -3.42 (inactive). For Cc1ccc2c(c1)N(CC(=O)N(Cc1ccccn1)Cc1ccco1)C(=O)C(C(C)C)O2 (stereo unspecified), the B-score was -6.96 (active). In the case of O=C1c2ccccc2S(=O)(=O)c2cc(N3CCN(c4ccccn4)CC3)ccc21, the B-score is reported as 0.804 (inactive). In the case of CCOC(=O)/C=C/CN(C(=O)OC(C)(C)C)S(=O)(=O)N1CC=CC1, the B-score is reported as 0.152 (inactive). In the case of CCOC(=O)C[C@H]1c2ccc(C(F)(F)F)cc2S(=O)(=O)N1c1ccccc1, the B-score is reported as -2.6 (inactive). With COc1ccccc1C1=CC(=O)CCC1 the B-score was 1.41 (inactive). In the case of COc1ccccc1N(C(=O)Cn1nnc2ccccc21)C(C(=O)NCc1ccco1)c1ccc(C)o1 (stereo unspecified), the B-score is reported as -6.1 (active). In the case of O=C(COC(=O)c1ccccc1NC(=O)c1ccco1)Nc1ccc2c(c1)OC(F)(F)O2, the B-score is reported as -1.68 (inactive). With CC(C)C(OC(=O)c1cccs1)C(=O)NC1CCCCC1 (stereo unspecified) the B-score was -0.509 (inactive). In the case of CCC(C)NC(=O)CSC1=Nc2ccccc2C2=NC(CCC(=O)NCc3ccco3)C(=O)N12 (stereo unspecified), the B-score is reported as 0.161 (inactive). With Clc1cccc(-c2nc3nc4ccccc4nc3n2Cc2ccco2)c1 the B-score was -2.21 (inactive). For Cc1cccc(NC(=O)CN2C(=O)CNC2=O)c1, the B-score was -0.246 (inactive). In the case of Cc1ccc(SCCN2C(=O)NC(C)(C)C2=O)cc1, the B-score is reported as 0.269 (inactive). For CCOc1ccc(-c2nnn(CC(=O)N3CCN(c4ccc(F)cc4)CC3)n2)cc1OCC, the B-score was 0.122 (inactive). COc1ccc(NC(=O)CCN2CCCC2)c(OC)c1 was tested, and the B-score was 0.0598 (inactive). N#Cc1nc(Cc2cccc3ccccc23)oc1NCc1ccc2c(c1)OCO2 was tested, and the B-score was -7.29 (active). With O=C1N=C(N2CCCC2)S/C1=C\c1cccc(Br)c1 the B-score was 0.36 (inactive). CCn1c(CNc2ccc(OC)cc2)nnc1SCC(=O)c1ccc(OC)cc1 was tested, and the B-score was 0.231 (inactive). With COc1cccc(NC(=O)CN(C)S(=O)(=O)c2ccc(C)cc2)c1 the B-score was 0.446 (inactive). CCCCn1c(CN2CCN(CCO)CC2)nc2ccccc21 was tested, and the B-score was 1.86 (inactive). For COC(C[C@@H]1O[C@@H]1C(=O)[C@H](C)OCc1ccccc1)OC, the B-score was -0.00689 (inactive). With CCCCNC(=S)NNC(=O)c1cc(C)on1 the B-score was 0.531 (inactive). In the case of Cc1[nH]n(-c2ccc(Cl)cc2)c(=O)c1/C=N/n1c(C)nc2ccccc2c1=O, the B-score is reported as -2.58 (inactive). For O=c1cc(N2CCN(Cc3ccccc3)CC2)c(-c2ccccc2)n[nH]1, the B-score was 0.119 (inactive). CC1Cc2ccccc2N1C(=O)CSc1nc2ccccc2o1 (stereo unspecified) was tested, and the B-score was -4.15 (active). For O=C(Nc1cccc(NC(=O)N2CCN(c3ccccc3)CC2)c1)N1CCN(c2ccccc2)CC1, the B-score was -6.86 (active).
